# Test results published in PubChem BioAssay.
# Values joined by “and” are separate entries in the source; they are usually repeats but may differ in a detail not shown here. Equal values may be shown once. Active and inactive are the calls of the source. Unless noted, no stated cut-off is given here; in the data, active means parasite load remaining mostly below about 12% (no sharp cut-off); inactive means mostly above about 10%.
# Experiments:
# [1] = P. berghei load reduction in hepatocytes – cell-based, HepG2, luciferase luminescence, HepG2 viability, primary screen (AID 624349);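 further: 100% = mean of DMSO negative control wells on the same plate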; details: P. berghei liver stage in HepG2, luciferase luminescence, concentration not given here; parasite load remaining: stronger effect = lower value; viability: measured here: HepG2 viability without parasites
# [2] = Wnt pathway potentiators raising nuclear beta-catenin – imaging, WNT3A-conditioned medium, mouse C2C12, NPC library, primary screen (AID 1117326; in the data active means nuclear beta-catenin stimulation mostly above about 4.2%, no sharp cut-off; inactive means mostly below about 10%); details: stronger effect = higher value
# [3] = signal quenchers or enhancers, Cy5 substrate/SSB – biochemical, NIH Clinical Collection, E. coli SSB, artefact control for HCV NS3 helicase inhibitor project (AID 743268; call rule not given here); details: Cy5-oligo bound E. coli SSB, fluorescence interference
# [4] = tested on: Hepatitis C virus NS3 helicase; assay: blockers of NS3h binding to DNA – biochemical, fluorescence polarization, NIH Clinical Collection, primary screen (AID 743270; call rule not given here); details: NS3 helicase binding to Cy5-dT15 DNA, stronger effect = higher value, concentration not given here
# [5] = biological target: Single-stranded DNA-binding protein (Escherichia coli (strain K12)) (UniProt P0AGE0); assay: SSB-ssDNA binding inhibitors – biochemical, fluorescence polarization, NIH Clinical Collection, counter-screen for HCV NS3 helicase inhibitor project (AID 743271; in the data active means inhibition above about 28%); details: E. coli SSB-DNA binding, stronger effect = higher value, concentration not given here
# [6] = compounds distorting NS3 helicase fluorescence signal – biochemical, NIH Clinical Collection, artefact control for HCV NS3 helicase inhibitor project (AID 743272; call rule not given here;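 further: HCV NS3 helicase with a Cy5 labelled single stranded DNA probe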); details: fluorescence interference counterscreen, HCV NS3 helicase assay; stronger effect = lower value
# [7] = tested on: Hepatitis C virus NS3 helicase; assay: blockers of NS3h binding to ssDNA – biochemical, fluorescence polarization, LOPAC1280 library, primary screen (AID 687035; in the data active means inhibition above about 37%); details: Purified HCV NS3 helicase, Cy5-dT15 ssDNA binding fluorescence polarization; stronger effect = higher value; concentration not given here
# [8] = compounds altering Cy5-DNA-NS3h complex signal – biochemical, LOPAC1280, artefact control for HCV NS3 helicase inhibitor project (AID 687037; call rule not given here); details: Cy5-DNA-NS3h complex fluorescence interference counterscreen
# [9] = tested on: Neuropilin-2 / VEGF-C interaction (human); assay: small molecules blocking Neuropilin-2/VEGF-C interaction – biochemical, microplate binding format, z-score (AID 743281; call rule not given here); details: microplate NRP2/VEGF-C binding assay; stronger effect = lower value
smiles,measurement,setting,value
COC(=O)Nc1nc2ccc(S(=O)c3ccccc3)cc2[nH]1 (centres undefined),parasite load remaining,[1],162% (inactive) and 87.1% (inactive) and 49.8% (inactive)
same,viability,[1],85.8% and 93.1% and 68.5%
same,nuclear beta-catenin stimulation,[2]; at 10 µM,57.7% (active)
same,nuclear beta-catenin stimulation,"[2]; stimulation, at 2 µM",58.1%
O=c1oc2c(O)c(O)cc3c(=O)oc4c(O)c(O)cc1c4c23,parasite load remaining,[1],130% (inactive)
same,viability,[1],65.1%
same,nuclear beta-catenin stimulation,[2]; at 10 µM,-1.4% (inactive)
same,nuclear beta-catenin stimulation,"[2]; stimulation, at 2 µM",2.3%
CC(N)C12CC3CC(CC(C3)C1)C2 (centres undefined),parasite load remaining,[1],59.2% (inactive) and 69.6% (inactive) and 54.8% (inactive)
same,viability,[1],94.8% and 97.2% and 73%
same,fluorescence ratio,[3],1.02 (inactive)
same,inhibition,[4],-2.27% (inactive)
same,inhibition,[5],1.81% (inactive)
same,fluorescence ratio,[6],1.03 (inactive)
same,nuclear beta-catenin stimulation,[2]; at 10 µM,1.8% (inactive)
same,nuclear beta-catenin stimulation,"[2]; stimulation, at 2 µM",0.3%
Nc1nc(F)nc2c1ncn2[C@@H]1O[C@H](CO)[C@@H](O)[C@@H]1O,parasite load remaining,[1],18.4% (inactive)
same,viability,[1],114%
same,fluorescence ratio,[3],1.01 (inactive)
same,inhibition,[4],1.36% (inactive)
same,inhibition,[5],-2.76% (inactive)
same,fluorescence ratio,[6],1.02 (inactive)
same,nuclear beta-catenin stimulation,[2]; at 10 µM,0.3% (inactive)
same,nuclear beta-catenin stimulation,"[2]; stimulation, at 2 µM",2.3%
COc1ccc(-c2cc(C(F)F)nn2-c2ccc(S(N)(=O)=O)cc2)cc1F,parasite load remaining,[1],70.5% (inactive)
same,viability,[1],97.2%
same,nuclear beta-catenin stimulation,[2]; at 10 µM,4% (inactive)
same,nuclear beta-catenin stimulation,"[2]; stimulation, at 2 µM",0.7%
C#C[C@]1(O)CC[C@H]2[C@@H]3[C@H](C)CC4=C(CCC(=O)C4)[C@H]3CC[C@@]21C,parasite load remaining,[1],43.6% (inactive) and 8.38% (inactive)
same,viability,[1],76.2% and 73.5%
same,fluorescence ratio,[3],0.99 (inactive)
same,inhibition,[4],0.66% (inactive)
same,inhibition,[5],1.18% (inactive)
same,fluorescence ratio,[6],0.99 (inactive)
same,nuclear beta-catenin stimulation,[2]; at 10 µM,7.4% (inactive)
same,nuclear beta-catenin stimulation,"[2]; stimulation, at 2 µM",0.8%
O=C(O)CN1C(=O)c2cccc3cccc(c23)C1=O,parasite load remaining,[1],30.8% (inactive)
same,viability,[1],96.3%
same,nuclear beta-catenin stimulation,[2]; at 10 µM,-0.2% (inactive)
same,nuclear beta-catenin stimulation,"[2]; stimulation, at 2 µM",0.9%
OC[C@H]1O[C@@H](Oc2ccc(O)cc2)[C@H](O)[C@@H](O)[C@@H]1O,parasite load remaining,[1],102% (inactive)
same,viability,[1],72.2%
same,nuclear beta-catenin stimulation,[2]; at 10 µM,-2.1% (inactive)
same,nuclear beta-catenin stimulation,"[2]; stimulation, at 2 µM",1%
CC(N)C(=O)OC(C)(C)Cc1ccc(Cl)cc1 (centres undefined),parasite load remaining,[1],159% (inactive)
same,viability,[1],87.1%
same,nuclear beta-catenin stimulation,[2]; at 10 µM,8% (inactive)
same,nuclear beta-catenin stimulation,"[2]; stimulation, at 2 µM",3.3%
O=C(O)c1cc(O)c(O)c(O)c1,parasite load remaining,[1],50.3% (inactive)
same,viability,[1],100%
same,nuclear beta-catenin stimulation,[2]; at 10 µM,1% (inactive)
same,nuclear beta-catenin stimulation,"[2]; stimulation, at 2 µM",-0.2%
NS(=O)(=O)Cc1noc2ccccc12,parasite load remaining,[1],75.4% (inactive) and 46.4% (inactive)
same,viability,[1],89.2% and 110%
same,fluorescence ratio,[3],1 (inactive)
same,inhibition,[4],-6.82% (inactive)
same,inhibition,[5],-4.29% (inactive)
same,fluorescence ratio,[6],1 (inactive)
same,nuclear beta-catenin stimulation,[2]; at 10 µM,0.1% (inactive)
same,nuclear beta-catenin stimulation,"[2]; stimulation, at 2 µM",0.4%
O=c1ccc2ccccc2o1,parasite load remaining,[1],71% (inactive)
same,viability,[1],94.5%
same,nuclear beta-catenin stimulation,[2]; at 10 µM,-0.2% (inactive)
same,nuclear beta-catenin stimulation,"[2]; stimulation, at 2 µM",-0.6%
O=C(NC(Cc1cc(=O)[nH]c2ccccc12)C(=O)O)c1ccc(Cl)cc1 (centres undefined),parasite load remaining,[1],149% (inactive) and 24.1% (inactive)
same,viability,[1],88.8% and 69%
same,nuclear beta-catenin stimulation,[2]; at 10 µM,-0.8% (inactive)
same,nuclear beta-catenin stimulation,"[2]; stimulation, at 2 µM",-1%
Cc1[nH]c(C)c(Cl)c(=O)c1Cl,parasite load remaining,[1],132% (inactive) and 21.1% (inactive) and 5.5% (inactive)
same,viability,[1],78.8% and 117% and 80.5%
same,nuclear beta-catenin stimulation,[2]; at 10 µM,1.4% (inactive)
same,nuclear beta-catenin stimulation,"[2]; stimulation, at 2 µM",0.4%
Nc1ncnc2c1ncn2[C@@H]1O[C@H](CO)[C@@H](O)[C@H]1O,parasite load remaining,[1],102% (inactive) and 72.2% (inactive)
same,viability,[1],77.4% and 98.9%
same,nuclear beta-catenin stimulation,[2]; at 10 µM,10.9% (inactive)
same,nuclear beta-catenin stimulation,"[2]; stimulation, at 2 µM",1.8%
Nc1ccc(C(=O)Oc2ccccc2)c(O)c1,parasite load remaining,[1],67.6% (inactive)
same,viability,[1],172%
same,nuclear beta-catenin stimulation,[2]; at 10 µM,0.2% (inactive)
same,nuclear beta-catenin stimulation,"[2]; stimulation, at 2 µM",2.9%
O=C(NCCN1CCOCC1)c1ccc(Cl)cc1,parasite load remaining,[1],153% (inactive) and 134% (inactive)
same,viability,[1],108% and 80.7%
same,inhibition,[7],-6% (inactive)
same,fluorescence ratio (interference),[8],0.9 (inactive)
same,fluorescence ratio,[3],1.03 (inactive)
same,inhibition,[4],5.94% (inactive)
same,inhibition,[5],8.37% (inactive)
same,fluorescence ratio,[6],0.99 (inactive)
same,z-score,[9],-0.561 (inactive)
same,nuclear beta-catenin stimulation,[2]; at 10 µM,0.1% (inactive)
same,nuclear beta-catenin stimulation,"[2]; stimulation, at 2 µM",0.4%
CC1(C)O[C@@H]2C[C@H]3[C@@H]4C[C@H](F)C5=CC(=O)C=C[C@]5(C)[C@@]4(F)[C@@H](O)C[C@]3(C)[C@]2(C(=O)CO)O1,parasite load remaining,[1],46.3% (inactive) and 25.1% (inactive)
same,viability,[1],96.3% and 68%
same,fluorescence ratio,[3],1 (inactive)
same,inhibition,[4],-1.36% (inactive)
same,inhibition,[5],0.29% (inactive)
same,fluorescence ratio,[6],0.97 (inactive)
same,nuclear beta-catenin stimulation,[2]; at 10 µM,-1.6% (inactive)
same,nuclear beta-catenin stimulation,"[2]; stimulation, at 2 µM",2%
CN(CCCN1c2ccccc2CCc2ccccc21)CC(=O)c1ccc(Cl)cc1,parasite load remaining,[1],66.2% (inactive)
same,viability,[1],68.6%
same,fluorescence ratio,[3],0.86 (inactive)
same,inhibition,[4],7.52% (inactive)
same,inhibition,[5],2.98% (inactive)
same,fluorescence ratio,[6],1.21 (active)
same,outcome,[9],inactive
same,nuclear beta-catenin stimulation,[2]; at 10 µM,1.2% (inactive)
same,nuclear beta-catenin stimulation,"[2]; stimulation, at 2 µM",-1.4%
CO/N=C1\CN(c2nc3c(cc2F)c(=O)c(C(=O)O)cn3C2CC2)CC1CN (centres undefined),parasite load remaining,[1],155% (inactive) and 46.4% (inactive)
same,viability,[1],85.7% and 106%
same,nuclear beta-catenin stimulation,[2]; at 10 µM,4.1% (inactive)
same,nuclear beta-catenin stimulation,"[2]; stimulation, at 2 µM",3.4%
Cc1cc2nc3c(=O)[nH]c(=O)nc-3n(C[C@H](O)[C@H](O)[C@H](O)CO)c2cc1C,parasite load remaining,[1],147% (inactive)
same,viability,[1],99.8%
same,nuclear beta-catenin stimulation,[2]; at 10 µM,4.5% (inactive)
same,nuclear beta-catenin stimulation,"[2]; stimulation, at 2 µM",2.2%
CC(=O)Nc1c(I)cc(I)c(C(=O)O)c1I,parasite load remaining,[1],151% (inactive) and 81.4% (inactive)
same,viability,[1],82.9% and 215%
same,nuclear beta-catenin stimulation,[2]; at 10 µM,-0.1% (inactive)
same,nuclear beta-catenin stimulation,"[2]; stimulation, at 2 µM",1.9%
CN(C)CCc1c[nH]c2ccc(CS(=O)(=O)N3CCCC3)cc12,parasite load remaining,[1],135% (inactive)
same,viability,[1],87.9%
same,nuclear beta-catenin stimulation,[2]; at 10 µM,1.7% (inactive)
same,nuclear beta-catenin stimulation,"[2]; stimulation, at 2 µM",1.6%
